Results from PubChem BioAssay.
Records with an inconclusive call do not appear. Active and inactive are the calls of the source.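 Rule for the calls, unless noted: active = GFP response, as percent of the DMSO control, above the screen-wide mean plus 3 SD, about 139; inconclusive = no response measured because the compound's own fluorescence interfered; inactive = the rest.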

How the values were obtained:
[1] = rapamycin-like changes in RPL19A-GFP expression – cell-based, S. cerevisiae, multiplex flow cytometry, primary screen (AID 1862; in the data active = percent of DMSO control GFP below about 86%;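 note: lower values mimic rapamycin by blocking the RPL19A rise seen in DMSO cells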); settings: S. cerevisiae RPL19A-GFP strain, flow cytometry fluorescence, 3 h; at 10 µM; stronger effect = lower value
[2] = TOR pathway GLN3 branch reporter MEP2-GFP changes – S. cerevisiae, multiplex flow cytometry, primary screen (AID 1867);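 note: median GFP channel fluorescence of barcode-gated MEP2-GFP cells measured by flow cytometry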; settings: S. cerevisiae MEP2-GFP strain, 3 h, at 10 µM, stronger effect = higher value, 100% means same as DMSO wells
[3] = TOR pathway RTG branch CIT2 reporter changes – S. cerevisiae, GFP fusion, multiplex flow cytometry, primary screen (AID 1870;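 active = percent response above a set limit, the screen-wide mean plus 3 SD, cut at about 130% in these data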;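 note: barcoded CIT2-GFP strain pooled with four other GFP strains with rapamycin as positive control; median GFP fluorescence per well over plate mean of DMSO wells so 100% = DMSO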); settings: S. cerevisiae CIT2-GFP expression, 3 h, at 10 µM, stronger effect = higher value
[4] = TOR pathway LAP4-GFP level changes – S. cerevisiae, multiplex flow cytometry, primary screen (AID 1873;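 active = GFP signal, as percent of the solvent control, above the screen mean plus 3 SD, about 149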); settings: S. cerevisiae LAP4-GFP expression, 3 h, at 10 µM, stronger effect = higher value
[5] = yeast AGP1-GFP level changes, GLN3 branch – cell-based, multiplex flow cytometry, S. cerevisiae, primary screen (AID 1887;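 active = GFP signal above the screen-wide mean plus 3 SD, that is over about 124.5% of the solvent control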;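 note: AGP1-GFP fusion strain of S. cerevisiae within a five-strain barcoded multiplex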); settings: 3 h, at 10 µM, stronger effect = higher value
[6] = hit retest on RPL19A-GFP reporter strain – cell-based, S. cerevisiae, flow cytometry, cherry picks, mother/daughter gates, confirmation (AID 2270;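 active = GFP response below 50% of the DMSO control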); settings: 3 h, at 10 µM, stronger effect = lower value, 100 = same GFP as DMSO wells
[7] = yeast TOR pathway reporter LAP4-GFP change – cell-based, cherry picks, flow cytometry, mother/daughter gates, confirmation (AID 2271;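 active = GFP response above 150% of the DMSO control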;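 note: ratio of sample to DMSO plate mean so 100% equals DMSO level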); settings: S. cerevisiae LAP4-GFP strain, 3 h, at 10 µM, stronger effect = higher value, 100 means same as DMSO control
[8] = TOR pathway reporter MEP2-GFP, retest of hits – S. cerevisiae, flow cytometry GFP, cherry picks, confirmation (AID 2272;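 active = GFP response above 150% of the DMSO control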;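 note: ratio of well signal to plate DMSO mean so 100% equals DMSO level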); settings: S. cerevisiae MEP2-GFP strain, 3 h, at 10 µM, stronger effect = higher value
[9] = TOR pathway CIT2 reporter hit retest – S. cerevisiae, GFP fusion, cherry picks, mother/daughter gates, confirmation (AID 2274;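 active = GFP response above 150% of the DMSO level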); settings: S. cerevisiae CIT2-GFP strain, flow cytometry, 3 h, at 10 µM, stronger effect = higher value
[10] = reduced mouse 2C T cell binding to pMHC/ICAM-1 vesicles – MLPCN validation set, flow cytometry, LFA-1/ICAM-1 modulator project, pilot screen (AID 2523;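 active = response below a set limit, under 55% cells CD8-positive and vesicle-bound, and CD8 cells' 90th-percentile brightness under 279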;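 for vesicle binding response: mean PE anti-B7-1 fluorescence of CD8+ cells relative to row control; 100% = QL9-loaded vesicles with DMSO vehicle in the same plate row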); settings: 2C mouse CD8+ T cells, at 7 µM, stronger effect = lower value; double positive events: measured here: CD8+/vesicle+ event percentage
[11] = measured here: daughter cell gate
[12] = measured here: mother cell gate
[13] = measured here: daughter cell gate response
[14] = measured here: mother cell gate response

In the case of `C#C[C@]1(O)CC[C@H]2[C@@H]3CCC4=CC(=O)CC[C@@H]4[C@H]3CC[C@@]21CC`, the percent of DMSO control GFP [1] is reported as 96.3% (inactive), the GFP response vs DMSO [2] is reported as 96.6% (inactive) and the percent response of DMSO control [3] is reported as 97.7% (inactive). For the same compound, the GFP response vs DMSO [4] was 107% (inactive), the GFP response, % of DMSO [5] was 103% (inactive) and the GFP response vs DMSO [6] was 101% (inactive). For the same compound, the GFP response vs DMSO [6, 11] was 98.7%, the GFP response vs DMSO [6, 12] was 101% and the GFP response relative to DMSO [7] was 101% (inactive). The GFP response relative to DMSO [7, 13] was 102%, the GFP response relative to DMSO [7, 14] was 103% and the GFP response vs DMSO [8] was 95.7% (inactive). For the same compound, the GFP response, % of DMSO [9] was 102% (inactive), the GFP response, % of DMSO [9, 11] was 99.7% and the GFP response, % of DMSO [9, 12] was 102%. For the same compound, the double positive events [10] was 62.5% and the vesicle binding response [10] was 142% (inactive).

In the case of `CCOc1cc(C=O)ccc1OCCSc1ccc(C)cc1`, the percent of DMSO control GFP [1] is reported as 94.6% (inactive), the GFP response vs DMSO [2] is reported as 103% (inactive) and the percent response of DMSO control [3] is reported as 77.8% (inactive). For the same compound, the GFP response vs DMSO [4] was 168% (active), the GFP response, % of DMSO [5] was 101% (inactive) and the GFP response vs DMSO [6] was 92.9% (inactive). For the same compound, the GFP response vs DMSO [6, 11] was 87.7%, the GFP response vs DMSO [6, 12] was 96.4% and the GFP response relative to DMSO [7] was 131% (inactive). The GFP response relative to DMSO [7, 13] was 122%, the GFP response relative to DMSO [7, 14] was 137% and the GFP response vs DMSO [8] was 116% (inactive). For the same compound, the GFP response, % of DMSO [9] was 93.5% (inactive), the GFP response, % of DMSO [9, 11] was 92.7% and the GFP response, % of DMSO [9, 12] was 93.3%. For the same compound, the double positive events [10] was 60.1% and the vesicle binding response [10] was 185% (inactive).

With `CN1CCN2c3ccccc3Cc3ccccc3C2C1` (stereo not given) the percent of DMSO control GFP [1] was 90.2% (inactive), the GFP response vs DMSO [2] was 146% (active) and the percent response of DMSO control [3] was 118% (inactive). For the same compound, the GFP response vs DMSO [4] was 94.6% (inactive), the GFP response, % of DMSO [5] was 107% (inactive) and the GFP response vs DMSO [6] was 99.3% (inactive). For the same compound, the GFP response vs DMSO [6, 11] was 98.4%, the GFP response vs DMSO [6, 12] was 100% and the GFP response relative to DMSO [7] was 95% (inactive). For the same compound, the GFP response relative to DMSO [7, 13] was 97.2%, the GFP response relative to DMSO [7, 14] was 97.2% and the GFP response vs DMSO [8] was 100% (inactive). For the same compound, the GFP response, % of DMSO [9] was 99.1% (inactive), the GFP response, % of DMSO [9, 11] was 94.8% and the GFP response, % of DMSO [9, 12] was 101%. For the same compound, the double positive events [10] was 61.8% and the vesicle binding response [10] was 183% (inactive).

For `CCCCN(CCCC)CCCOC(=O)c1ccc(N)cc1`, the percent of DMSO control GFP [1] was 92% (inactive), the GFP response vs DMSO [2] was 150% (active) and the percent response of DMSO control [3] was 115% (inactive). The GFP response vs DMSO [4] was 82% (inactive), the GFP response, % of DMSO [5] was 81.7% (inactive) and the GFP response vs DMSO [6] was 97.6% (inactive). The GFP response vs DMSO [6, 11] was 97.4%, the GFP response vs DMSO [6, 12] was 98% and the GFP response relative to DMSO [7] was 94.1% (inactive). For the same compound, the GFP response relative to DMSO [7, 13] was 97.6%, the GFP response relative to DMSO [7, 14] was 94% and the GFP response vs DMSO [8] was 98.3% (inactive). The GFP response, % of DMSO [9] was 99.7% (inactive), the GFP response, % of DMSO [9, 11] was 101% and the GFP response, % of DMSO [9, 12] was 99.7%. The double positive events [10] was 64.8% and the vesicle binding response [10] was 181% (inactive).

With `O=C(O)CCNC(=O)c1ccccc1` the percent of DMSO control GFP [1] was 90% (inactive), the GFP response vs DMSO [2] was 151% (active) and the percent response of DMSO control [3] was 101% (inactive). The GFP response vs DMSO [4] was 82% (inactive), the GFP response, % of DMSO [5] was 91% (inactive) and the GFP response vs DMSO [6] was 98.7% (inactive). For the same compound, the GFP response vs DMSO [6, 11] was 97.5%, the GFP response vs DMSO [6, 12] was 98.1% and the GFP response relative to DMSO [7] was 103% (inactive). The GFP response relative to DMSO [7, 13] was 102%, the GFP response relative to DMSO [7, 14] was 103% and the GFP response vs DMSO [8] was 102% (inactive). For the same compound, the GFP response, % of DMSO [9] was 97.8% (inactive), the GFP response, % of DMSO [9, 11] was 98.3% and the GFP response, % of DMSO [9, 12] was 98%. The double positive events [10] was 65.7% and the vesicle binding response [10] was 186% (inactive).
